In PubChem BioAssay (NCI):
About 83,000 compounds went through this panel and 20% of them were active in at least one assay; those are over-represented in the sample as a whole.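 Cell lines were cultured in 96-well plates, exposed to a single compound concentration, and assessed for percent growth 48 hours later.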 Unmarked numbers belong to inactive results. Activity calls are given as the source filed them. The calls were made as follows: active = growth percent below 10; inactive = the rest.

How the values were obtained:
Assay in all cases: NCI-60 one-dose screen, 48 h (100 = growth as untreated, 0 = no growth, -100 = all killed)
Conditions in all cases: 10 µM unless noted
[1] = system: RPMI-8226 leukemia
[2] = system: OVCAR-8 ovarian
[3] = system: OVCAR-5 ovarian
[4] = system: OVCAR-4 ovarian
[5] = system: SK-OV-3 ovarian
[6] = system: IGROV1 ovarian
[7] = system: OVCAR-3 ovarian
[8] = system: HS 578T breast
[9] = system: NCI/ADR-RES ovarian
[10] = system: T-47D breast

Structure (SMILES) | growth [1] | growth [2] | growth [3] | growth [4] | growth [5] | growth [6] | growth [7] | growth [8] | growth [9] | growth [10]
O=[N+]([O-])c1ccc(N/N=C\c2ccccc2[N+](=O)[O-])nc1 | 102% | 107% | 124% | 120% | 121% | 106% | 109% | 97.7% | 108% | 107%
Cc1c(N(C)CS(=O)(=O)O)c(=O)n(-c2ccccc2)n1C | 99.2% | 109% | 106% | 116% | 104% | 103% | 118% | 125% | 109% | 107%
CN(CC(=O)N(Cc1ccc(C2CCCCC2)cc1)c1ccc(C(=O)O)cc1)S(=O)(=O)c1c(F)c(F)c(F)c(F)c1F | 11.3% | 6.02% (active) | 116% | 83.8% | 106% | -24.8% (active) | -83.1% (active) | 18.5% | 87.7% | -6.87% (active)
C[n+]1ccc(C#N)c2ccccc21 | 94.6% | 111% | 103% | 64.7% | 98.2% | 70.5% | 4.02% (active) | 108% | 101% | 88.8%
Cc1ccc(NC(=O)COC(=O)c2ccc(S(=O)(=O)N3CCCCCC3)cc2)cc1 | 97.6% | 98.8% | 84% | 105% | 79.4% | 101% | 106% | 113% | 105% | 5.22% (active)
c1cnc2n[nH]c(Nc3ncnc4c3sc3ncccc34)c2c1 | 88.1% | 96.8% | 93.2% | 102% | 102% | 109% | 111% | 117% | 104% | 93.5%
N#Cc1cnc2cc(OC[C@H](O)CO)c(NC(=O)CC3CSSC3)cc2c1Nc1ccc(OCc2cccc(F)c2)c(Cl)c1 | -68.9% (active) | -54.6% (active) | -47.8% (active) | -62.9% (active) | -87.5% (active) | -41.8% (active) | -89.2% (active) | -44.7% (active) | 87.8% | -61.1% (active)
COc1ccc2c(c1)C(=O)c1c-2c(OCCCN(C)C)nc2cc(Br)ccc12 | 73.4% | 3.85% (active) | -46% (active) | 88.6% | 81.3% | 71.3% | 89.1% | 81.4% | 65.6% | 84%
O=C(OC[C@H]1O[C@H](OC(=O)c2cc(O)c(O)c(OC(=O)c3cc(O)c(O)c(O)c3)c2)[C@H](OC(=O)c2cc(O)c(O)c(OC(=O)c3cc(O)c(O)c(O)c3)c2)[C@@H](OC(=O)c2cc(O)c(O)c(OC(=O)c3cc(O)c(O)c(O)c3)c2)[C@@H]1OC(=O)c1cc(O)c(O)c(OC(=O)c2cc(O)c(O)c(O)c2)c1)c1cc(O)c(O)c(OC(=O)c2cc(O)c(O)c(O)c2)c1 | 34.9% | 30.2% | 48.3% | 37.8% | 49.8% | 29.8% | 13.8% | 66.1% | 9.15% (active) | 33.2%
[O-]/[N+](=C\C=C\c1ccccc1)c1ccccc1 | 87.3% | 121% | 107% | 92.1% | 110% | 113% | 99.9% | 130% | 103% | 95.6%
O=C(c1ccccc1)c1ccco1 | 101% | 98.2% | 114% | 99.4% | 104% | 99.5% | 108% | 118% | 95.7% | 97%
COc1cccc2c1O/C(=C\c1c([N+](=O)[O-])ncn1C)C2=O | -17% (active) | 94.4% | 108% | 106% | 93.4% | 97.4% | 106% | 111% | 98.1% | 106%
Cc1cc2c(cc1C)Nc1sc(NC(=O)CN3CCN(C)CC3)nc1C(=O)N2 | 105% | 103% | 105% | 108% | 99.6% | 112% | 112% | 106% | 103% | 94.1%
Nc1ccc(C2=NN(c3ccccc3)C(c3ccc(Cl)cc3)C2)cc1 (stereo not given) | -20.1% (active) | 81.8% | 84.2% | 96.7% | 90.1% | 94.5% | 51.7% | 102% | 89.6% | 63.8%
O=C(/C=C/c1ccc(O)c(O)c1)N1CCN(c2ccc(Cl)cc2)CC1 | 42% | 61.6% | 95.3% | 51.4% | 80.7% | 14.9% | 60.3% | 80.2% | 58.7% | 49.2%
O=C1Nc2ccc(F)cc2/C1=C/c1nc(-c2ccc(F)cc2)n2ccccc12 | 117% | 97.7% | 94.7% | 96.3% | 108% | 97.8% | 112% | 100% | 112% | 96.6%
Cc1cc(C(C)(C)c2cc(C)c(O)c(CN(C)C)c2)cc(CN(C)C)c1O | 84.1% | 89.4% | 102% | 99.1% | 104% | 78.9% | 85.7% | 76.1% | 95.7% | 107%
COc1cc(/C=C/C(=O)c2c(-c3ccc(Cl)cc3)nc3sc(C)nn23)cc(OC)c1OC | -15.6% (active) | 53.3% | 106% | 74.8% | 110% | 89.7% | 88.4% | 109% | 59.8% | 19.3%
CCCCn1c(Cc2ccc(Cl)cc2)nc2cc(OC)c(OC)cc2c1=O | 23.4% | 70.1% | 93.5% | 71.1% | 187% | 69.9% | 80.9% | 114% | 75.7% | 101%
CCCCC1Nc2nc(SC)n(C)c(=O)c2CN(Cc2ccccc2)C1=O (stereo not given) | 67.5% | 99.9% | 100% | 103% | 93.8% | 106% | 113% | 165% | 89.7% | 93.2%
O=C(Nc1nc(-c2ccccc2)cs1)c1cc(O)c(O)c(O)c1 | 17.8% | 39% | 89.4% | 44.5% | 70% | 33.2% | 22.3% | 73.6% | 47% | 31.2%
COc1ccc2[nH]c(-c3ccccc3)cc2c1 | 48.5% | 103% | 109% | 81.3% | 110% | 100% | 101% | 105% | 113% | 72%
Clc1ccc2c(Nc3ccc4oc(NCCN5CCCC5)nc4c3)ccnc2c1 | 77% | 94.3% | 101% | 85.2% | 114% | 93.7% | 82.7% | 97.1% | 101% | 91.9%
O=C(CN1CCCCC1)Sc1nnc2sc3ccccc3n12 | 108% | 98.8% | 144% | 105% | 89.5% | 121% | 111% | 110% | 100% | 92.2%
COc1ccc(C2CC(c3cccc(Nc4ccnc5cc(Cl)ccc45)c3)=NN2C=O)cc1 (stereo not given) | 21.5% | 35.1% | 45.3% | 61.7% | 19% | 32.7% | -22.7% (active) | -3.1% (active) | 8.68% (active) | 43.5%
NNC(=O)C1CC2c3ccccc3C1c1ccccc12 (stereo not given) | 90.1% | 102% | 99.4% | 106% | 112% | 110% | 102% | 102% | 103% | 112%
